Out of some 53,000 compounds screened, about 900 (1.7%) showed an effect of 50% or more. Only a selection was taken, and strong results are over-represented in it overall.
Tested on: Mycobacterium tuberculosis
Experiment: Cornell - Phenotypic assay to identify agents that inhibit growth of Mycobacterium tuberculosis
Format: functional
Design: scale not given: direction of the effect not stated beside the values
Details: 10 mM as filed; unlikely as a test dose

SMILES | Percent Effect
CCC(NC(=O)c1nn(C)cc1C(=O)O)c1ccc(C)cc1 (configuration not stated) | 2.527%
CCS(=O)(=O)CCNc1nc(C2CCCC2)nc2c1cnn2C | -9.599%
CCOCCN(C)C(c1cccnc1)c1ccc(F)cc1F (configuration not stated) | 14%
Cc1noc2ncc(S(=O)(=O)N3CCCC(C)(C)CC3)cc12 | 49.9%
CO[C@@H]1CCN(Cc2nccs2)C[C@@H]1Cc1ccccc1.O=C(O)C(F)(F)F | 17.77%
C[C@@H]1CN(C2CCN(c3ccccc3F)CC2)C[C@]1(C)O | -0.763%
Cc1nn(C)c(C)c1NC(=O)CN1CCOC(CN(C)C)C1 (configuration not stated) | 13.8%
Cc1ccc(C(=O)CC(SC2CCCCC2)C(=O)O)cc1 (configuration not stated) | 44.78%
Cc1cnn(CC2CN(c3cnc4ccccc4n3)CCO2)c1 (configuration not stated) | 106.1%
CCc1cc(=O)[nH]c(NC2CCN(S(=O)(=O)c3ccccc3)CC2)n1 | 69.51%
CCN(CC)c1nc(Nc2cccc(C(=O)O)c2)nc2ccccc12 | -13.69%
Cc1ccc(S(=O)(=O)Nc2c(C)nc(N3CCCC3)nc2C)cc1 | 52.33%
CC(C)c1cc(=O)[nH]c(C(C)(C)N)n1.Cl | 8.844%
Cc1cc2n(n1)CC(CNC1CCN(Cc3ccccc3C)CC1)CN2 (configuration not stated) | 1.638%
Cc1cncc(C2CCN(Cc3ccncc3)CC2)n1 | 18.56%
COc1ccc(CN2C[C@@H]3CC[C@H](C2)N(S(C)(=O)=O)C3)cc1 | -9.044%
COc1ccc(C(=O)NS(=O)(=O)c2cc(Cl)sc2Cl)cc1OC(F)F | 76.92%
Cc1noc(CCCC(=O)NCCc2cc3ccccc3[nH]2)n1 | 55.01%
c1ccc(-c2cc(CN3C[C@@H]4CC[C@H](C3)N(CC3CC3)C4)on2)cc1 | 34.91%
CC(C)(C)C(=O)NCCC(=O)NC(C)(C)c1ccc2c(c1)OCO2 | 11.96%
COCCn1c2c(ccc1=O)CCN(C(=O)C1CC=CC1)CC2 | 18.02%
Cc1nn2c(N3CCC(O)CC3)cc(-c3ccccc3)nc2c1C | 72.96%
Cc1cc(C)nc(N2CCC(c3noc(C)n3)CC2)n1 | -1.548%
Cl.O=C(NCCO)c1sc2ncccc2c1C1CNCCO1 (configuration not stated) | 5.786%
Cc1ccc(-c2nnc(CN3CCn4c(nnc4C4CC4)C3)o2)cc1 | 2.899%
O=c1oc(-c2ccc(F)cc2)nn1CN1CCSCC1 | -31.85%

SMILES | Percent Effect
CN(C)C1Cc2ccccc2N(S(=O)(=O)c2ccc(C#N)cc2)C1 (configuration not stated) | 12.67%
CO[C@@H]1CCC[C@@H](NC(=O)CCCn2cncn2)[C@H]1O | 5.133%
CCOC(C)c1nc(Cn2cccn2)cs1 (configuration not stated) | 9.263%
CCCC1(CO)CCCN(c2ncnc3c2c(C)nn3C)C1 (configuration not stated) | -13.93%
Cn1cccc1C(CNC(=O)COc1ccc(Cl)cc1Cl)N1CCCC1 (configuration not stated) | 27.47%
CC1CCC(NS(=O)(=O)CC(=O)Nc2ccc(N3CCCC3)cn2)CC1 (configuration not stated) | -5.738%
Cc1ccc(-c2nnc(CCC(=O)N3CCCC3c3ccc[nH]3)o2)cc1 (configuration not stated) | 45.95%
Cn1cc(-c2cc(C(F)F)n3nc(CCC(=O)O)nc3n2)cn1 | -6.676%
O=C(NC1CCN(CC2CC2)C1)N1CCC(OC2CCCCC2)CC1 (configuration not stated) | 28.71%
CC(C)CN1C[C@H](COCc2ccccc2)Oc2ncccc2C1=O | -10.08%
CN(CC1COc2ccccc2O1)C(=O)C1=NN(C)C(=O)CC1 (configuration not stated) | 21.15%
CC(C)c1nc(C2CCCN2CCc2ccccn2)no1 (configuration not stated) | -3.374%
Cc1cc(OCC(=O)NS(=O)(=O)c2c(C)noc2C)ccc1Cl | 39.96%
COc1ccc2c(c1)CC(C1CCOCC1)N(C(=O)c1ccnn1C)C2 (configuration not stated) | 13.18%
O=C(NCC[S+]([O-])c1ccccc1)c1ccc2[nH]c(=O)[nH]c2c1 (configuration not stated) | 15.24%
CCOc1cc(C(=O)N2CCCC(c3noc(C)n3)C2)ccc1OC (configuration not stated) | 13.87%
Cn1c(=O)c2c(c3ccccc31)OC(C)(C)CC2 | 17.08%
CN(C)CCn1c(=O)oc2ccc(NC(=O)CC(C)(C)C)cc21 | 16.94%
CN1CC2(CCCN(Cc3cccc(Oc4ccccc4)c3)C2)OC1=O (configuration not stated) | 2.197%
Cn1c2ccccc2c2ncn(CCCN3CCOCC3)c(=O)c21 | -22.77%
Cl.O=C1NC2(CCNCC2)CC1c1ccccc1 (configuration not stated) | 100.2%
Cc1nn(CC(C)C)cc1S(=O)(=O)N(C)Cc1nonc1C | 22.09%
O=C(NCCc1cc(N2CCOCC2)nc(NC2CC2)n1)C1CCCO1 (configuration not stated) | 34.16%
Cc1nc(O)cc(C2(C)CCCNC2)n1.Cl (configuration not stated) | 37.37%
CSCC[C@@H]1CN2CCC[C@H]2CN1Cc1cn(C)nc1C | -32.61%
COc1ccc2[nH]cc(-c3ccnc(N4CCC(C)CC4)n3)c2c1 | 24.84%

SMILES | Percent Effect
COc1nsc2nc(C3CCCN3C(C)=O)ccc12 (configuration not stated) | 51.54%
CSCCC(NC(=O)c1ccco1)C(=O)N(C)Cc1ccsc1 (configuration not stated) | -9.579%
CCN1CCCC(CNC(=O)C2(c3cc(C)cc(C)c3)CCC2)C1 (configuration not stated) | -9.012%
COc1cccc(CN(C)C(=O)CN2CC(n3nc(C)cc3C)C2)c1 | 24.75%
COCc1ncc(CN2CCC3(CCNC(=O)CC3)CC2)cn1 | 18.36%
CN(C)CC1(O)CCN(C(=O)Cc2ccc3c(c2)CCCC3)C1 (configuration not stated) | 27.93%
COc1ccc2c(c1)CN(c1cc(N3CCCC3CO)ncn1)CC2 (configuration not stated) | 24.46%
COC(=O)[C@H](CCSC)NC(=O)Cc1c(C)nn(-c2ccccc2)c1C | 83.92%
CCC(C)NC(=O)Nc1cccc(OC)c1 (configuration not stated) | -23.11%
Cc1ccccc1CC1(C(=O)O)CCCN(c2ncnc3[nH]ccc23)C1 (configuration not stated) | 8.891%
CC(C)(C)n1ncc2c(=O)[nH]c(NC3CC=CC3)nc21 | 82.93%
CO[C@H]1CN(c2ccccc2)S(=O)(=O)[C@@]12CCN(Cc1ccccc1)C2 | 6.335%
CCn1cc(S(=O)(=O)NC(CO)Cc2c[nH]c3ccccc23)cn1 (configuration not stated) | -1.971%
CCS(=O)(=O)CC(=O)Nc1cc(-c2cccc(F)c2F)n[nH]1 | 15.94%
O=C(NC1CCCN(CCc2ccccc2)C1)c1ccccn1 (configuration not stated) | 35.43%
COc1cccc(NC(=O)C(C)Cn2cc(Cl)cn2)c1 (configuration not stated) | 52.64%
Cc1cc(NC(=O)N2CCOC(C(N)=O)C2)ccc1Br (configuration not stated) | 15.45%
CCNC(=O)[C@@H]1CN(Cc2ccccc2)C[C@H]1C(=O)c1ccc(F)cc1 | 56.73%
CCCn1nccc1C(=O)Nc1nc(C)c(C)s1 | 63.52%
COc1ccc(NC(=O)CNc2ccc(Br)cc2F)cc1 | 107.2%
Cc1nc(CN2CCc3nc(N4CCCC4)nc(NC(C)C)c3C2)cs1 | 75.47%
CC(C)c1nc(N2CCC(N3CCCCCC3)CC2)c2cnn(C)c2n1 | 30.23%
Cc1ncc(C(=O)OCC2CCN(c3ccccc3)C2)s1 (configuration not stated) | -13.58%
O=C(CCS(=O)(=O)C1CCCC1)N1CCCC1c1ccsc1 (configuration not stated) | -6.93%
CS(=O)(=O)N1Cc2ccnn2CC(C(=O)NCc2cccnc2)C1.O=C(O)C(F)(F)F.O=C(O)C(F)(F)F (configuration not stated) | -34.93%
O=C(O)C(F)(F)F.O=C1COC2(CCN(Cc3nccs3)CC2)CN1c1ccccc1 | 8.785%

SMILES | Percent Effect
O=C(O)CC(CC(=O)N(Cc1ccsc1)C1CC1)c1cccs1 (configuration not stated) | 15.88%
CN(Cc1nnc(C2CC2)n1C)C1CCN(Cc2ccncc2)C1 (configuration not stated) | -21.05%
Cc1cccc(CN2C[C@@H]3OCCN(c4ccnc(N(C)C)n4)[C@@H]3C2)c1.O=C(O)C(F)(F)F | 24.83%
COC(=O)Nc1nc2c(s1)CN(C(=O)NCc1cccs1)CC2 | 35.61%
Cn1ccc(CNC(=O)Nc2ccc(S(=O)(=O)C(F)F)cc2)c1 | 50.21%
CNc1nc2c(s1)C(c1cccc(F)c1F)CC(=O)N2 (configuration not stated) | -9.045%
CC(C)c1nccn1-c1nccnc1C1CCCN1Cc1cccnc1 (configuration not stated) | -9.727%
CCc1csc(CNc2nc3c(s2)c(C)nn3C)n1 | -15.98%
Cc1noc(C)c1-c1cccc(C2CCN(S(=O)(=O)N(C)C)CC2)n1 | 42.71%
CN(Cc1c(F)cccc1Cl)C(=O)Cn1cnc(C#N)n1 | 14.48%
Cc1cc(C)cc(CN2CCN(C(=O)CCc3n[nH]c(C)n3)CC2=O)c1 | -36%
CN1C(=O)COc2cc(NC(=O)CCc3nc4cccnc4[nH]3)ccc21 | 11.88%
COc1ccc(NC(=O)c2nc(C)sc2C(C)C)cn1 | 41.95%
Cn1c(Cn2cccn2)nnc1C1CCN(Cc2cccnc2)CC1 | -9.114%
COC1CCCN(C2CCN(c3cccc(-c4csc(C)n4)c3)CC2)C1 (configuration not stated) | -0.3551%
CN(Cc1ccc(F)cc1)[C@@H]1CN(S(=O)(=O)N(C)C)C[C@H]1O | 11.25%
O=C(c1cc(COc2ccc3c(c2)OCO3)[nH]n1)N1CCCCO1 | 15.85%
CS(=O)(=O)CCCC(=O)Nc1cc(-c2cccc(F)c2F)n[nH]1 | -2.681%
Cc1cnn(CC2CCCN2C(=O)c2cccc(S(C)(=O)=O)c2)c1 (configuration not stated) | 1.06%
Cc1nc(N)cc(C2(C)CCCNC2)n1 (configuration not stated) | 52.22%
Cc1nn(C)c(C)c1CCn1cncc1-c1ccc2c(c1)CC(C)N2C.Cl (configuration not stated) | 64.61%
O=C(C1CCC1)N1C[C@@H]2CCN(c3cccnc3)C[C@@H]2C1.O=C(O)C(F)(F)F | -17.68%
CCCN1CCc2nc(N3CCOCC3)nc(NC(C)C)c2C1 | 29.26%
CCC(C(=O)N(C)C)n1ccc2ncccc2c1=O (configuration not stated) | 6.503%

From ChEMBL document CHEMBL3988442, “University of Dundee, Small-Polar-MMV Screening Library” (2021)
